High-throughput results deposited in PubChem BioAssay by National Center for Advancing Translational Sciences (NCATS).
Most compounds without a hit are left out; they make up all but 2.4% or so of the library.
FEN1 inh – blocks human flap endonuclease 1; P39748; Recombinant FEN1 flap cleavage, fluorescence, 15 min; Potency, µM (titrated, usually from 114 µM), most hits filed as inhibitors; 0.35% of 390,000 active; further: nearly all actives have a fitted effect of over 65% in size
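Reaction started by adding substrate (50 nM final) to 10 nM enzyme after 15 min room-temperature compound preincubation. Reads at 0 and 15 min, with data normalized and fitted to a four-parameter Hill equation.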
WRN helicase inh – blocks human WRN helicase; AID 651768; Q14191; WRN helicase unwinding, fluorescent forked duplex, kinetic; 0.46% of 360,000 active; Potency, µM (top dose mostly 114 µM), actives largely listed as inhibitors; further: nearly all actives have a fitted effect of over 55% in size
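Fluorescence dequenching readout, ex 525 nm/em 598 nm, kinetic mode: forked duplex DNA (100 nM final) with adjacent fluorophore and quencher unwound by WRN (20 nM final) with 2 mM ATP. Compound preincubation 15 min, room temperature.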
Pol eta inh – inhibitors of human DNA polymerase eta | Q9Y253 | recombinant Pol eta, fluorescent DNA replication assay | Potency, µM (top dose mostly 114 µM), usual class: inhibitors | 1.2% of 390,000 active | AID 588591
Target sequence (Q9Y253 whole entry, looked up): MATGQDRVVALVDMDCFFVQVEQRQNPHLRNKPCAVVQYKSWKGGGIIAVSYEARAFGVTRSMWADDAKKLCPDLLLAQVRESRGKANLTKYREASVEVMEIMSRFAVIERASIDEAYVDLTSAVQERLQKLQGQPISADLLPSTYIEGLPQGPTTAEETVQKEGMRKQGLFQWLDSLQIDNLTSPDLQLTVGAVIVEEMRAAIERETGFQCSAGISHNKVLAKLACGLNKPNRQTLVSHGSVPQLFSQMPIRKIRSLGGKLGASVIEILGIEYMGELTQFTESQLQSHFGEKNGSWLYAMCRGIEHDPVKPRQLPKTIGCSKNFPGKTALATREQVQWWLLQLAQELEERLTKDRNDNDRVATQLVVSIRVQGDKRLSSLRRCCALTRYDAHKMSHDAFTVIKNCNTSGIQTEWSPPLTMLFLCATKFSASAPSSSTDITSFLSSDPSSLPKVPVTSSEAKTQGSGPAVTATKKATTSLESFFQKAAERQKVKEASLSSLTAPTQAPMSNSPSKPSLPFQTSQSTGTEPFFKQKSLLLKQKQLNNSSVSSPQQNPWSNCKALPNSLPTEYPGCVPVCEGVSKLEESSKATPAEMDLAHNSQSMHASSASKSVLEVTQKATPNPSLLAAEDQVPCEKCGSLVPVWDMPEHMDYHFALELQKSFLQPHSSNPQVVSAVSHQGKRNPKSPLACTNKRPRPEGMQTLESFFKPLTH
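Fluorescent replication assay: 50 nM final substrate added after a 15 min room-temperature compound preincubation with 10 nM enzyme. Signal taken at 0 min and again at 10 min.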
Pol beta inh – blocks human DNA polymerase beta activity; AID 485314; Pol beta primer extension/strand displacement, fluorescence kinetic; P06746; Potency, µM (titrated, usually from 114 µM), hits mostly inhibitors; 1.3% of 340,000 active
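Pol beta (10 nM) was preincubated with compound for 15 min at room temperature. The reaction was then started with 50 nM substrate and read immediately and after a further 10 min at room temperature.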
POLI inh – inhibitors of human DNA polymerase iota | Pol iota fluorescent replication assay, 10 min | 1% of 390,000 active | Potency, µM (top dose mostly 115 µM), hits mostly inhibitors | Q9UNA4
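Fluorescent replication assay read twice, at 0 min and 10 min after adding 50 nM (final) substrate. Enzyme (10 nM) and compounds were first incubated 15 min at room temperature; enzyme-free buffer wells were negative controls.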
Pol kappa inh – blocks human DNA polymerase kappa activity; 0.53% of 400,000 active; Q9UBT6; Potency, µM (series often up to 107 µM), actives largely listed as inhibitors; AID 588579; purified Pol kappa, fluorescent DNA synthesis assay, 10 min
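Kinetic fluorescence readout at 0 and 10 min followed reaction start with substrate at 50 nM final. Beforehand, enzyme (10 nM Pol kappa) stood 15 min with compound at room temperature; buffer-only wells were negative controls.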
Large screens that a line does not name were inactive. The call rests on the fitted dose curve; in most records, active means well fitted curve in the direction sought with a large enough effect; inconclusive means small, poorly fitted or top-dose-only effect, or another doubt; inactive means no such curve, though single readings can be large; an effect the other way counts as inactive or inconclusive.

CCOc1ccc(CCNC(=O)c2cc3cc4ccc(OC)cc4nc3s2)cc1OCC	none (no result: WRN helicase inh)
CN(C)c1ccc(N=Cc2ccncc2)cc1	POLI inh inconclusive (no result: WRN helicase inh, Pol eta inh, Pol beta inh)
COc1cc(/C=N\NC(=O)c2ccc(Cn3nc([N+](=O)[O-])c(Cl)c3C)o2)ccc1O	FEN1 inh inconclusive
COc1ccccc1OCC(=O)OCC(=O)Nc1sccc1C(N)=O	Pol eta inh 25.1µM, Pol beta inh inconclusive, POLI inh inconclusive
COc1ccccc1-c1nccc(NCc2cccs2)n1	none (no result: FEN1 inh, WRN helicase inh, Pol eta inh, Pol beta inh, POLI inh)
O=C(COc1ccc2c3c(c(=O)oc2c1)CCC3)Nc1ccc(CCO)cc1	Pol eta inh 50µM, Pol beta inh inconclusive, POLI inh inconclusive
Cc1cccc(NC2SC(=O)N(c3ccccc3)C2=O)c1 (configuration not stated)	none
COc1ccc(-c2c(C)nn3c4c(cnc23)C(=O)CC(c2ccc(C)cc2)C4)cc1 (configuration not stated)	none (no result: WRN helicase inh)
O=C1C(=O)C(c2ccc(O)cc2O)Oc2cc(O)cc(O)c21 (configuration not stated)	FEN1 inh 20µM, POLI inh 10µM, Pol kappa inh 13µM (no result: WRN helicase inh, Pol eta inh, Pol beta inh)
O=C(CCC1CC(=O)Nc2ccccc21)NCc1ccc(F)cc1 (configuration not stated)	none
O=C1c2c(O)cc(O)cc2OC(c2ccc(O)c(O)c2)C1O (configuration not stated)	Pol eta inh 5.6µM, Pol beta inh 1.9µM, POLI inh 4µM, Pol kappa inh 6µM (no result: FEN1 inh, WRN helicase inh)
Cc1nc2ccc(-c3nc4ccccc4[nH]3)cc2[nH]1	Pol beta inh 12.6µM, POLI inh inconclusive
COc1cccc(/C=N\NC(=O)c2ccc(Cn3cc(Br)c([N+](=O)[O-])n3)o2)c1O	Pol beta inh 40µM
O=C(O)COc1ccccc1C1Nc2ccccc2-c2nnc(SCc3ccc(Cl)cc3)nc2O1 (configuration not stated)	Pol beta inh 2.51µM (no result: WRN helicase inh)
CCN(CC)c1ccc(/C=C/C2=C3C=CC=CC3NC=C2)cc1 (configuration not stated)	FEN1 inh 15.8µM, POLI inh 1.26µM (no result: WRN helicase inh, Pol eta inh, Pol beta inh)
CCCN1C(=O)c2ccccc2NC1c1ccc(OC)c(COc2ccc([N+](=O)[O-])c(C)c2)c1 (configuration not stated)	none (no result: WRN helicase inh, Pol eta inh, Pol beta inh)
Cc1nnc(Sc2cc(C(=O)NCc3ccco3)c3ccccc3n2)s1	Pol eta inh inconclusive, Pol beta inh 22.4µM, POLI inh inconclusive
CCOC(=O)C1=C(OCc2ccc(Cl)cc2)C2C=C(C)C=CC2N=C1 (configuration not stated)	Pol beta inh 45µM
Cc1cc2nc(-c3ccc(SCC(=O)N4CCN(C(=O)c5ccco5)CC4)nc3)[nH]c2cc1C	WRN helicase inh inconclusive, Pol eta inh 79.4µM, Pol beta inh 35.5µM, POLI inh inconclusive, Pol kappa inh inconclusive
O=c1oc2c(-c3ccc([N+](=O)[O-])cc3)cc(O)cc2s1	WRN helicase inh 56µM, Pol eta inh inconclusive, Pol beta inh inconclusive, POLI inh 50µM, Pol kappa inh inconclusive
COc1ccc(NC(=O)c2cc3cccc(OC)c3oc2=Nc2ccc(C(=O)O)cc2)cc1OC	Pol eta inh 14.1µM, Pol beta inh inconclusive
C=C/C(C)=C/CC1C(=C)CCC2C(C)(C(=O)O)CCCC12C (configuration not stated)	FEN1 inh inconclusive, WRN helicase inh inconclusive, Pol eta inh 7.1µM, Pol beta inh inconclusive, POLI inh inconclusive, Pol kappa inh 16µM
O=C(N/N=C/c1ccc([N+](=O)[O-])o1)C1CC1	Pol eta inh 40µM, Pol beta inh 18µM, POLI inh 22µM
O=c1c(C(c2nnnn2C2CCCCC2)N2CCCCC2)coc2ccc(Cl)cc12 (configuration not stated)	Pol beta inh 100µM
